PubChem BioAssay AID1159580 (chemical genetic matrix, 2015)
The whole screen tested about 5,500 compounds, of which about 2,000 (36%) were called active. Roughly 18% stayed inconclusive and do not appear here. Cut-off read from the data, not from the text of the source: active = normalized growth mostly below about 0.91 (no sharp cut-off); inconclusive = no clear call, values can overlap the other calls; inactive = mostly above about 0.92. This is one part of the list.

Experiment: chemical genetic growth profiling, strain panel (AID 1159580);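 note: tested at 20 µM; growth read once vehicle control cultures reached saturation at 30 °C; 1 = growth at the plate median or of vehicle wells; lower values mean less growth of the strain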
Conditions: growth OD
[1] = S. cerevisiae deletion strains, locus YAL040C, strain CLN3, active compounds read low
[2] = S. cerevisiae deletion strains, locus YCL061C, strain MRC1 (second series), active compounds read low
[3] = S. cerevisiae deletion strains, locus YDR363W, strain ESC2, active compounds read low
[4] = S. cerevisiae deletion strains, locus YER002W, strain NOP16, active compounds read low
[5] = S. cerevisiae deletion strains, locus YGR078C, strain PAC10, active compounds read low
[6] = S. cerevisiae deletion strains, locus YJR075W, strain HOC1, active compounds read low
[7] = S. cerevisiae deletion strains, locus YMR307W, strain GAS1, active compounds read low
[8] = S. cerevisiae deletion strains, locus YNL128W, strain TEP1, active compounds read low
[9] = S. cerevisiae deletion strains, locus YNL153C, strain GIM3, active compounds read low
[10] = S. cerevisiae deletion strains, locus YNL175C, strain NOP13, active compounds read low
[11] = S. cerevisiae deletion strains, locus YNL197C, strain WHI3, active compounds read low
[12] = S. cerevisiae deletion strains, locus YNL224C, strain SQS1, active compounds read low
[13] = S. cerevisiae deletion strains, locus YOR083W, strain WHI5 (second series), active compounds read low
[14] = S. cerevisiae deletion strains, locus YPL241C, strain CIN2, active compounds read low
[15] = S. cerevisiae deletion strains, locus YMR263W, strain SAP30, active compounds read low

Measured: normalized growth

O=C(O)CNC(=O)C(CS)Cc1ccccc1 (stereo not given)
inactive: S. cerevisiae deletion strains, locus YAL013W, strain DEP1, active compounds read low 1.01 | [1] 1.05 | [2] 1 | [3] 1.01 | [4] 0.994 | [5] 1.01 | [6] 0.996 | [7] 1 | [8] 1.02 | [9] 1.07 | [10] 1.01 | [11] 0.967 | [12] 1 | S. cerevisiae deletion strains, locus YNL322C, strain KRE1, active compounds read low 0.995 | [13] 1.04 | S. cerevisiae deletion strains, locus YPL055C, strain LGE1, active compounds read low 1.01 | [14] 1.01

CC(=O)SC1CC2=CC(=O)CC[C@]2(C)C2CC[C@@]3(C)C(CC[C@@]34CCC(=O)O4)C12 (stereo not given in full)
inactive: [1] 0.996 | [2] 1 | S. cerevisiae deletion strains, locus YDR150W, strain NUM1, active compounds read low 1.01 | [3] 1 | [4] 0.982 | [5] 1.01 | S. cerevisiae deletion strains, locus YGR229C, strain SMI1, active compounds read low 1.01 | [6] 1.01 | [15] 0.99 | [7] 1.03 | [8] 0.986 | [10] 1.01 | [11] 0.999 | [12] 1 | [13] 1.01 | [14] 1.01

CC(=O)O[C@@H]1CC2C(C)(C)C(=O)[C@@H]3O[C@@H]3[C@]2(C)C2CC[C@]3(C)C(=CC(=O)O[C@H]3c3ccoc3)[C@@]21C (stereo not given in full)
inactive: S. cerevisiae deletion strains, locus YBR021W, strain FUR4, active compounds read low 0.995 | S. cerevisiae deletion strains, locus YBR229C, strain ROT2, active compounds read low 0.94 | S. cerevisiae deletion strains, locus YCL029C, strain bik1, active compounds read low 0.967 | S. cerevisiae deletion strains, locus YDL035C, strain GPR1, active compounds read low 0.958 | S. cerevisiae deletion strains, locus YDL074C, strain BRE1, active compounds read low 0.989 | S. cerevisiae deletion strains, locus YDL101C, strain DUN1, active compounds read low 0.994 | S. cerevisiae deletion strains, locus YDL134C, strain PPH21, active compounds read low 0.988 | S. cerevisiae deletion strains, locus YDL185W, strain tfp1, active compounds read low 0.964 | S. cerevisiae deletion strains, locus YDL192W, strain arf1, active compounds read low 0.976 | S. cerevisiae deletion strains, locus YDR101C, strain arx1, active compounds read low 0.975 | S. cerevisiae deletion strains, locus YDR162C, strain NBP2, active compounds read low 0.98 | S. cerevisiae deletion strains, locus YDR318W, strain mcm21, active compounds read low 0.995 | S. cerevisiae deletion strains, locus YDR388W, active compounds read low 0.999 | S. cerevisiae deletion strains, locus YDR502C, strain sam2, active compounds read low 1.01 | S. cerevisiae deletion strains, locus YEL061C, strain CIN8, active compounds read low 0.979 | S. cerevisiae deletion strains, locus YER110C, active compounds read low 0.975 | S. cerevisiae deletion strains, locus YER155C, strain BEM2, active compounds read low 0.998 | S. cerevisiae deletion strains, locus YER167W, strain BCK2, active compounds read low 0.981 | S. cerevisiae deletion strains, locus YGL078C, strain dbp3, active compounds read low 1.01 | S. cerevisiae deletion strains, locus YGL086W, strain mad1, active compounds read low 0.99 | S. cerevisiae deletion strains, locus YGL248W, strain PDE1, active compounds read low 1.01 | [5] 1.01 | S. cerevisiae deletion strains, locus YGR135W, strain pre9, active compounds read low 1.07 | S. cerevisiae deletion strains, locus YGR252W, strain gcn5, active compounds read low 0.997 | S. cerevisiae deletion strains, locus YHR030C, strain SLT2, active compounds read low 0.989 | S. cerevisiae deletion strains, locus YHR079C, strain IRE1 (second series), active compounds read low 0.985 | S. cerevisiae deletion strains, locus YHR094C, strain hxt1, active compounds read low 0.981 | S. cerevisiae deletion strains, locus YHR129C, strain ARP1, active compounds read low 0.988 | S. cerevisiae deletion strains, locus YHR200W, strain rpn10, active compounds read low 0.985 | S. cerevisiae deletion strains, locus YIL066C, strain RNR3, active compounds read low 0.948 | S. cerevisiae deletion strains, locus YIL073C, strain SPO22, active compounds read low 0.956 | S. cerevisiae deletion strains, locus YIL125W, strain kgd1, active compounds read low 0.987 | S. cerevisiae deletion strains, locus YIR030C, strain dcg1, active compounds read low 0.99 | S. cerevisiae deletion strains, locus YJL095W, strain BCK1, active compounds read low 1.04 | S. cerevisiae deletion strains, locus YJL134W, strain LCB3, active compounds read low 0.982 | S. cerevisiae deletion strains, locus YJL168C, strain set2, active compounds read low 0.996 | S. cerevisiae deletion strains, locus YJL187C, strain SWE1 (second series), active compounds read low 1.01 | S. cerevisiae deletion strains, locus YJR043C, strain POL32, active compounds read low 0.96 | [6] 1 | S. cerevisiae deletion strains, locus YKL009W, strain mrt4, active compounds read low 0.976 | S. cerevisiae deletion strains, locus YKL068W, active compounds read low 0.986 | S. cerevisiae deletion strains, locus YKL085W, strain MDH1 (second series), active compounds read low 0.996 | S. cerevisiae deletion strains, locus YKL085W, strain MDH1, active compounds read low 0.996 | S. cerevisiae deletion strains, locus YKR001C, strain vps1, active compounds read low 0.971 | S. cerevisiae deletion strains, locus YLR039C, strain RIC1, active compounds read low 0.99 | S. cerevisiae deletion strains, locus YLR058C, strain SHM2, active compounds read low 0.974 | S. cerevisiae deletion strains, locus YLR102C, strain apc9, active compounds read low 0.981 | S. cerevisiae deletion strains, locus YLR262C, strain YPT6, active compounds read low 0.963 | S. cerevisiae deletion strains, locus YLR268W, strain sec22, active compounds read low 0.948 | S. cerevisiae deletion strains, locus YLR330W, strain CHS5, active compounds read low 0.988 | S. cerevisiae deletion strains, locus YLR371W, strain rom2, active compounds read low 0.979 | S. cerevisiae deletion strains, locus YLR418C, strain cdc73, active compounds read low 0.993 | S. cerevisiae deletion strains, locus YML016C, strain PPZ1, active compounds read low 0.972 | S. cerevisiae deletion strains, locus YML032C, strain rad52, active compounds read low 0.962 | S. cerevisiae deletion strains, locus YML124C, strain tub3, active compounds read low 0.991 | S. cerevisiae deletion strains, locus YMR078C, strain ctf18, active compounds read low 0.993 | S. cerevisiae deletion strains, locus YMR223W, strain ubp8, active compounds read low 1 | [15] 1.01 | [7] 0.999 | S. cerevisiae deletion strains, locus YNL067W, strain RPL9B, active compounds read low 1.03 | [8] 0.948 | [9] 1.02 | S. cerevisiae deletion strains, locus YNL233W, strain BNI4, active compounds read low 1.03 | S. cerevisiae deletion strains, locus YNL250W, strain rad50, active compounds read low 1.01 | S. cerevisiae deletion strains, locus YNL271C, strain bni1, active compounds read low 0.999 | S. cerevisiae deletion strains, locus YNL298W, strain CLA4, active compounds read low 0.995 | S. cerevisiae deletion strains, locus YNL307C, strain MCK1, active compounds read low 0.987 | S. cerevisiae deletion strains, locus YNR052C, strain pop2, active compounds read low 1.04 | S. cerevisiae deletion strains, locus YOL012C, strain htz1 0.875 | S. cerevisiae deletion strains, locus YOL147C, strain pex11, active compounds read low 0.993 | S. cerevisiae deletion strains, locus YOR061W, strain CKA2, active compounds read low 0.936 | S. cerevisiae deletion strains, locus YOR069W, strain VPS5, active compounds read low 0.995 | S. cerevisiae deletion strains, locus YOR136W, strain idh2, active compounds read low 0.99 | S. cerevisiae deletion strains, locus YOR144C, strain elg1, active compounds read low 0.988 | S. cerevisiae deletion strains, locus YOR184W, strain ser1, active compounds read low 0.963 | S. cerevisiae deletion strains, locus YOR316C, strain cot1, active compounds read low 0.986 | S. cerevisiae deletion strains, locus YPR119W, strain clb2, active compounds read low 0.993 | S. cerevisiae deletion strains, locus YPR141C, strain kar3, active compounds read low 0.989 | S. cerevisiae deletion strains, locus YPR163C, strain tif3, active compounds read low 0.982 | S. cerevisiae deletion strains, locus YPR167C, strain met16, active compounds read low 0.999 | S. cerevisiae deletion strains, strain wtn01, active compounds read low 0.96 | S. cerevisiae strains, strain wild type, active compounds read low 0.973
